The source made the active and inactive calls. The call rests on the fitted dose curve; in most records, active means well fitted inhibition curve with a large enough effect; inconclusive means small, poorly fitted or top-dose-only effect; inactive means no such curve, though single readings can be large or run the other way.

A short description of this experiment: qHTS assay for measurement of the activity of small molecule inhibitors on Zika virus induced Caspase-3 activity in human astrocytoma cells (AID 1224859).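 Further: plate controls were ZIKV-infected untreated cells for no effect and uninfected cells for full effect.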 As to conditions: SNB-19 ZIKV-induced caspase-3/7, luminescence, 6 h; series mostly up to 45.7 µM; activity change, negative = inhibition: at the top concentration. The text has this: National Center for Advancing Translational Sciences [NCATS]
Johns Hopkins University School of Medicine
Increase in the Caspase-3 activity indicates an activation of apoptosis cell death pathway caused by Zika virus infection in certain types of neuronal cells including human neural progenitor cells (hNPCs), astrocytes, and astrocytoma cell line (SNB-19). This cell-based caspase-3 activity assay measures the increased caspase-3 activity in the astrocytoma cell line (SNB-19) after a 6-hour Zika virus infection with a luminescence readout. A decrease in the luminescence signal in this assay by small molecule treatment indicates an inhibitory effect of that small molecule on the Zika virus induced caspase-3 activity that may correlate with its effect on reduction of Zika virus caused cell death.
The medium for SNB-19 cells is composed of RPMI 1640 (ATCC, Cat.# 30-2001), 10% fetal bovine serum (FBS) (GE healthcare Life Sciences, Cat.# SH30071.03), and 1% Pen/Strep (Gibco, Cat.# 15140-122). A Caspase-Glo 3/7 assay kit (catalog number G8092; Promega, Madison, WI) was used to detect caspase-3 activity induced by Zika virus infection in human cells. The reagent mixture was reconstituted as described in the protocol from the manufacturer. Polystyrene tissue culture treated and PDL coated white plates were obtained from Greiner Bio-One (Monroe, NC). Cells were seeded in 384- or 1536-well assay plates and cultured at 37 C with 5% CO2 for 16 to 20 hours. The typical cell seeding density in the 1536-well plate assay is 250 cells/well in 3ul medium for SNB-19 cells in tissue culture treated plates. Compounds were added to cells and incubated for one hour before addition of ZIKV solution to cells (2 FFU/cell). After incubation at 37 C with 5% CO2 for 6 hours, the reagent mixture of Caspase-Glo 3/7 assay kit was added to each well, followed by incubation at room temperature for 30 minutes. The luminescence intensity of the assay plates was measured using a ViewLux plate reader (PerkinElmer). Data were normalized by using the cell-containing wells without ZIKV as a negative control (0% induction of caspase 3/7 activity) and wells containing ZIKV infected cells (Caspase-3 activity induced) as a positive control (100% induction of caspase 3 activity). The percentage inhibitions of the increased Caspase-3 activity by small molecule inhibitors were then calculated.
In the case of `CCCCCCCCCCCC[N+](C)(C)Cc1ccccc1`, the “activity change, negative = inhibition” value is 167% (inactive).

For the compound `CCCCN(CCCC)C(C(N)=O)c1ccc(OC)cc1` (stereo not given), the “activity change, negative = inhibition” value was 6.2% (inactive). `Cc1oc(=O)oc1COC(=O)[C@@H]1N2C(=O)[C@@H](NC(=O)[C@H](N)c3ccccc3)[C@H]2SC1(C)C`: the “activity change, negative = inhibition” value is -13.4% (inactive). Next, `CC(COc1ccccc1)NN` (stereo not given): 12.9% (inactive). As to `CCC(=O)Oc1ccc2c(c1)CC[C@@H]1[C@@H]2CC[C@@]2(C)[C@H]1C[C@@H](OC(=O)CC)[C@@H]2OC(=O)CC`, the “activity change, negative = inhibition” value was -2.29% (inactive). The result for `CCCC(=O)Nc1ccc(O)c(C(C)=O)c1` reads -4.19% (inactive); that for `CCCCC(CC)COC(=O)c1ccccc1C(=O)O` (stereo not given), -6.68% [at 92.8 µM] (inactive); that for `NS(=O)(=O)c1cc2c(cc1Cl)CN(C1CCCCC1)C2=O`, -1.16% (inactive). Next, `COc1cc(C(=O)NC2CCCNC2)cc(OC)c1OC` (stereo not given): 7.19% (inactive); `CC(C)OP(=O)(CP(=O)(OC(C)C)OC(C)C)OC(C)C`: 2.53% (inactive); `CCCC(=O)O[C@]1(C(=O)CC)CC[C@H]2[C@@H]3CCC4=CC(=O)CC[C@]4(C)[C@H]3[C@@H](O)C[C@@]21C`: 25.7% (inactive).

Regarding `Nc1nc(=O)n([C@@H]2O[C@H](CO)[C@@H](O)[C@@H]2F)cc1I`, the “activity change, negative = inhibition” value was 0.331% (inactive). As for `O=C1Nc2ccccc2C1(c1ccc(O)cc1)c1ccc(O)cc1`, the “activity change, negative = inhibition” value is -4.06% (inactive). For `Cc1ccc(O)cc1`, the “activity change, negative = inhibition” value is -3.36% (inactive). With `CC(C)(C)C(O)/C=C/c1ccc2c(c1)OCO2` (stereo not given), the “activity change, negative = inhibition” value is -13.5% (inactive). Next, `Oc1ccc(CCNCCCCCCNCCc2ccccc2)cc1O`: -2.12% (inactive). Turning to `CCOC(=O)N1CCC(Nc2ccc(Cl)cc2N)CC1`, the “activity change, negative = inhibition” value was -6.12% (inactive).

Turning to `c1ccc2occc2c1`, the “activity change, negative = inhibition” value is -4.9% [at 92.8 µM] (inactive). The result for `O=C(O)c1[nH]n(-c2ccc(S(=O)(=O)O)cc2)c(=O)c1N=Nc1ccc(S(=O)(=O)O)cc1` reads 1.81% (inactive); that for `CCCC(=O)c1cc(O)c(O)cc1O`, -16.7% [at 92.8 µM] (inactive); that for `C1N2CN3CN1CN(C2)C3`, -8.71% (inactive). `CC(=O)Nc1c(I)c(NC(C)=O)c(I)c(C(=O)O)c1I`: the “activity change, negative = inhibition” value is -7.08% (inactive). Regarding `CCCC(=O)O[C@]1(C(=O)CCl)[C@@H](C)C[C@H]2[C@@H]3CCC4=CC(=O)C=C[C@]4(C)[C@@]3(F)C(=O)C[C@@]21C`, the “activity change, negative = inhibition” value was -15.6% (inactive).

As to `CC(C)C(C)(C)C(C)(C)C(C)(C)S`, the “activity change, negative = inhibition” value was 12.9% [at 92.8 µM] (inactive). As to `Cc1nc(N)nc(N)c1-c1ccc(Cl)c(Cl)c1`, the “activity change, negative = inhibition” value is 5.06% (inactive). Next, `Cc1cc(CCCOc2c(C)cc(-c3noc(C(F)(F)F)n3)cc2C)on1`: 6.31% (inactive); `CN1N=C(C(N)=O)CCC1=O`: 22% (inactive). As to `Cc1cccc(N(C)C(=S)Oc2ccc3c(c2)CCC3)c1`, the “activity change, negative = inhibition” value is 2% (inactive). The result for `OCCc1ccccc1` reads 7.73% (inactive); that for `O=C(C1CCCCC1)N1CC(=O)N2CCCc3ccccc3C2C1` (stereo not given), 8.6% (inactive); that for `CSc1ccc(/C=C2/C(C)=C(CC(=O)O)c3cc(F)ccc32)cc1`, -3.46% (inactive).

As for `CC(C)C[C@@H]1[C@H](c2ccccc2)OC(=O)N1CCCN1CCCCCC1`, the “activity change, negative = inhibition” value was -17.2% (inactive). Next, `COc1ccc2c(c1)CCCC2=O`: -7.66% (inactive); `O=C(CCOCCOCCOCCOCCC(=O)Nc1c(I)cc(I)c(C(=O)O)c1I)Nc1c(I)cc(I)c(C(=O)O)c1I`: 3.23% (inactive). `O=C(O)Cn1c(=O)n(Cc2ccc(Br)cc2F)c(=O)c2ccc(Cl)cc21`: the “activity change, negative = inhibition” value is 9.17% (inactive). Take `CC[C@@]1(O)C(=O)OCc2c1cc1n(c2=O)Cc2c-1nc1ccccc1c2/C=N/OC(C)(C)C`: the “activity change, negative = inhibition” value was 108% (inactive).

For `COc1cccc2c1[C@@H]1CN(CCCCn3c(=O)[nH]c4c(sc5ncc(-c6ccccc6)nc54)c3=O)C[C@@H]1CO2`, the “activity change, negative = inhibition” value was 22.6% (inactive). Next, `CCC[C@H](N[C@@H](C)C(=O)N1[C@H](C(=O)O)C[C@@H]2CCCC[C@@H]21)C(=O)OCC`: -7.05% (inactive); `N#CSCC(=O)O`: -8.65% (inactive); `C/C(=N/NC(=O)c1ccncc1)C(=O)O`: 13.3% (inactive).

The values are drawn from PubChem BioAssay (NCATS).
